Shown are actives, neighbours in structure and some others; about 0.92% of the full set was active somewhere.
TDP1 inh = qHTS Assay for Inhibitors of Tyrosyl-DNA Phosphodiesterase (TDP1). Tyrosyl-DNA phosphodiesterase 1 (Homo sapiens), Q9NUW8. recombinant TDP1, AlphaScreen DNA substrate cleavage. Potency, µM (highest dose often 130 µM), actives largely listed as inhibitors. 0.28% of 350,000 active; further: nearly all actives have a fitted effect of over 40% in size
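Enzyme-compound mixtures sat 15 min at room temperature, followed by a 5 min reaction with 15 nM final substrate and 10 min with AlphaScreen beads. Recombinant human Tdp1 was used at 1 nM final.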
RECQ1 inh-1 = qHTS Assay for Inhibitors of RecQ-Like Dna Helicase 1 (RECQ1) | ATP-dependent DNA helicase Q1 (Homo sapiens), P46063 | Potency, µM (doses to about 57.3 µM), actives largely listed as inhibitors | 0.54% of 240,000 active | AID 2549, 2010 | RECQ1 DNA unwinding, red fluorescence kinetic read; further: nearly all actives have a fitted effect of over 30% in size
Target sequence (P46063 whole entry, looked up): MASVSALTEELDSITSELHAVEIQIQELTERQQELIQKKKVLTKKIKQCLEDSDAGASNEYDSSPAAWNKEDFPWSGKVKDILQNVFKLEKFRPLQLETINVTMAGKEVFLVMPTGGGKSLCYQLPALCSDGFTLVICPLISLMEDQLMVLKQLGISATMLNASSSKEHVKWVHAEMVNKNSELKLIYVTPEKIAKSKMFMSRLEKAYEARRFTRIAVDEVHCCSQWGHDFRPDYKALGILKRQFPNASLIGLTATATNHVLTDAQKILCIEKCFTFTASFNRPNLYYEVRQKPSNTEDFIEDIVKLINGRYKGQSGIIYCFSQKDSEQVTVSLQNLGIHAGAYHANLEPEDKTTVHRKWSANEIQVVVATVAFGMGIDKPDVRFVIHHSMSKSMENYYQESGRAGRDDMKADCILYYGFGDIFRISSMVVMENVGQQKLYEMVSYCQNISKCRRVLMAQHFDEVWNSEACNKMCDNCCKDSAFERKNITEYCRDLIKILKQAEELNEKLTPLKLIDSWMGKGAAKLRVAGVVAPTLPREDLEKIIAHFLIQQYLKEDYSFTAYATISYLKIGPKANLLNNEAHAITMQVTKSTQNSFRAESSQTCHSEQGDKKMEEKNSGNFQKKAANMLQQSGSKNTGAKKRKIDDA
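50 nM RECQ1T1 preincubated 15 min with compound in Tris pH 8.0 buffer with MgCl2, DTT, Tween-20 and 2.5 ug/ml poly(dI-dC); started with 200 nM TAMRA/BHQ-2 forked duplex and 2 mM ATP. Unwinding read as fluorescence (525/598 nm), two reads 2 h apart.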
BLM helicase inh = qHTS Assay for Inhibitors of Bloom's syndrome helicase (BLM); RecQ-like DNA helicase BLM (Homo sapiens), P54132; recombinant BLM DNA unwinding, fluorescence dequenching; Potency, µM (series often up to 56.1 µM), hits mostly inhibitors; 0.2% of 350,000 active; further: nearly all actives have a fitted effect of over 35% in size
FEN1 inhibitor = qHTS Assay for the Inhibitors of Human Flap endonuclease 1 (FEN1). P39748. Recombinant FEN1 flap cleavage, fluorescence, 15 min. Potency, µM (series often up to 114 µM), actives largely listed as inhibitors. 0.35% of 390,000 active. AID 588795, 2011; further: nearly all actives have a fitted effect of over 65% in size
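Read-out was taken twice, immediately and after 15 min, following addition of 50 nM substrate to 10 nM FEN1 that had sat with test compound for 15 min at room temperature. Curves came from a four-parameter Hill model.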
APE1 inh = qHTS Assay for Inhibitors of the Human Apurinic/apyrimidinic Endonuclease 1 (APE1); Potency, µM (doses to about 65.8 µM), most hits filed as inhibitors; AID 2517, 2012; 0.35% of 350,000 active; recombinant APE1, TAMRA/BHQ-2 abasic DNA cleavage fluorescence; DNA repair nuclease/redox regulator APEX1 (Homo sapiens), P27695; further: nearly all actives have a fitted effect of over 55% in size
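Compound pre-exposure to 0.75 nM APE1, 15 min at ambient temperature. Reaction initiated with 50 nM TAMRA/BHQ-2 THF substrate, read immediately in kinetic mode, 525 nm excitation, 598 nm emission.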
RECQ1 conf = Confirmation qHTS Assay for Inhibitors of RecQ-Like Dna Helicase 1 (RECQ1); shares compounds with RECQ1 inh-1; RECQ1 helicase DNA unwinding, fluorescence; Potency, µM (doses to about 229 µM), actives largely listed as inhibitors; 28% of 610 active; AID 2708, 2010; further: nearly all actives have a fitted effect of over 45% in size
RECQ1 ADP FP = Counterscreen for RECQ1 Inhibitors: ADP Fluorescence Polarization Displacement Assay | shares compounds with RECQ1 inh-1 | Potency, µM (highest dose often 228 µM), hits mostly inhibitors | 27% of 530 active | ADP fluorescence polarization displacement counterscreen; further: nearly all actives have a fitted effect of over 45% in size
RECQ1 inh-2 = Confirmation qHTS Assay for Inhibitors of RecQ-Like Dna Helicase 1 (RECQ1) - Round 2 Cherry Picks. Potency, µM (doses to about 119 µM), hits mostly inhibitors. shares compounds with RECQ1 inh-1. recombinant RECQ1 DNA unwinding, red fluorescence. AID 504841, 2011. 15% of 1,100 active; further: nearly all actives have a fitted effect of over 50% in size
A number is an active result; n = inactive; u = inconclusive; x = no result shown; [ ] = dose if it differs, or a comment. The call rests on the fitted dose curve; in most records, active means well fitted curve in the direction sought with a large enough effect; inconclusive means small, poorly fitted or top-dose-only effect, or another doubt; inactive means no such curve, though single readings can be large; an effect the other way counts as inactive or inconclusive.

SMILES	TDP1 inh	RECQ1 inh-1	BLM helicase inh	FEN1 inhibitor	APE1 inh	RECQ1 inh-2	others
CC(C)(C)OC(=O)NCC(=O)NNC(=O)c1nc2ccccc2[nH]1	n	x	x	x	x	x
CCCOc1cccc(C2c3c(oc4ccc(F)cc4c3=O)C(=O)N2Cc2ccc3c(c2)OCO3)c1 (configuration not stated)	n	x	n	n	x	x
COc1cc(/C=C(\C#N)c2nc3ccccc3s2)cc([N+](=O)[O-])c1O	n	u	u	u	u	35µM
Cc1ccc(/C=c2/sc3nnc(-c4ccccc4Cl)n3c2=O)o1	n	n	u	n	u	x
COc1ccc(Nc2ccccc2N)cc1	n	22µM	n	n	n	45µM
O=C(C[C@@H]1C/C=C\C[C@H](NC(=O)OCC2c3ccccc3-c3ccccc32)C(=O)OC[C@@H]2CCCN2C1=O)N[C@@H](CO)Cc1ccccc1	n	x	x	n	n	x
Cc1ccc(Cl)cc1NS(=O)(=O)c1cc2c(cc1F)NC(=O)CC2	n	x	x	x	x	x
C=CCn1c(=O)[nH]c2cc(C(=O)N3CCN(c4ccc(C(C)=O)cc4)CC3)ccc2c1=O	n	4.5µM	n	n	n	u	RECQ1 conf=u;RECQ1 ADP FP=n
Cc1ccc(S(=O)(=O)NCC(=O)N(CC(=O)NCC2CCCO2)Cc2ccco2)cc1 (configuration not stated)	n	22µM	n	n	u	n
C#Cc1ccc([C@@H]2C=C(C(=O)OCC=C)O[C@H](OCC)[C@H]2CCCO)cc1	n	n	n	n	n	x
CC1=C(C(=O)Nc2ccccc2)C(c2ccccn2)n2nc(SCc3ccccc3)nc2N1 (configuration not stated)	n	x	n	n	x	x
N#Cc1c(-c2ccc(O)cc2)no[n+]1[O-]	x	x	x	x	n	x
COC(=O)c1c(NC(=O)CCCOc2cccc(C)c2)sc2c1CCC2	n[12.3 µM]	x	n	n	x	x
CN(C)c1ccc(NC(=O)C2(c3cccs3)CCOCC2)cc1	n	x	n	n	x	x
Cc1cc(=O)oc2c(CN3CCCC3)c(O)c(Cl)cc12	x	x	n	n	n	x
COc1ccc(NC(=O)Cn2c(=O)n(CCC(=O)NCc3ccccc3OC)c(=O)c3ccccc32)cc1Cl	n	x	n	n	x	x
Cc1ccc(NS(=O)(=O)c2cc3c(cc2Cl)CCC(=O)N3)cc1C	n	x	x	x	x	x
Cc1noc(C)c1COc1ccc(C(=O)Nc2ccccc2)cc1	n	n	n	n	n	x	RECQ1 conf=n;RECQ1 ADP FP=u
CCc1ccc(-c2nc3c(=O)n(C)c(=O)nc-3n(CC)n2)cc1	n	x	x	n	x	x
Fc1ccc(CSc2nncn3c2cc2occc23)c(Cl)c1	n	x	n	n	x	x
COc1ccc(SCC(Cc2ccccc2)N2CCN(CC(C)C)CCC2=O)cc1 (configuration not stated)	x	n	n	n	n	x
CCn1c2c(c(=O)n3ncc(C(=O)Nc4ccc(F)cc4Cl)c13)CN(Cc1ccc(OC)cc1)CC2	n	x	n	n	x	x
O=C(COC(=O)c1ccc(S(=O)(=O)N2CCc3ccccc3C2)cc1)NC1CCS(=O)(=O)C1 (configuration not stated)	n	u	n	n	n	u
CC1CCC2(CC1)NC(=O)N(CC(=O)Nc1sc3c(c1C(N)=O)CCC3)C2=O (configuration not stated)	u	32µM	u	n	u	u
N[C@H](C(=O)O)[C@@H]1CC(Cl)=NO1	x	x	x	x	n	x
Cc1noc(C)c1COc1ccc(C(=O)NCc2ccccn2)cc1	n	n	n	n	n	x	RECQ1 conf=n;RECQ1 ADP FP=u
COc1ccccc1N1CCN(C(=O)c2cnn(C(C)(C)C)c2C2CCN(C(=O)OC(C)(C)C)CC2)CC1	n	x	n	n	x	x
COc1ccc(-c2ccc3nnc(-c4ccccc4OC)n3n2)cc1OC	x	x	x	x	n	x
